# The campaign covered roughly 370,000 compounds. About 3,000 (0.81%) were called active. The full list was thinned out, with actives kept by preference. A number with no mark means an inactive call.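 The calls were made as follows: active = activity above about 14% (limit read from the data; passing the limit was not always enough); inactive = the rest.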
# Biological target: Nuclear receptor subfamily 1 group D member 1 (Homo sapiens) (UniProt P20393)
# Assay: Rev-erbα–DNA interaction modulation – biochemical, FITC-DNA, fluorescence polarization, uHTS, primary screen (AID 1259318);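 also: 0% = DMSO wells with 35 nM protein and 100% = DMSO wells with 750 nM protein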
# Conditions: Rev-erbα–FITC-DNA binding, 90 min, at 10 µM, hits give high values
# Nuclear receptor subfamily 1 group D member 1 (Homo sapiens), sequence (P20393 whole entry, looked up): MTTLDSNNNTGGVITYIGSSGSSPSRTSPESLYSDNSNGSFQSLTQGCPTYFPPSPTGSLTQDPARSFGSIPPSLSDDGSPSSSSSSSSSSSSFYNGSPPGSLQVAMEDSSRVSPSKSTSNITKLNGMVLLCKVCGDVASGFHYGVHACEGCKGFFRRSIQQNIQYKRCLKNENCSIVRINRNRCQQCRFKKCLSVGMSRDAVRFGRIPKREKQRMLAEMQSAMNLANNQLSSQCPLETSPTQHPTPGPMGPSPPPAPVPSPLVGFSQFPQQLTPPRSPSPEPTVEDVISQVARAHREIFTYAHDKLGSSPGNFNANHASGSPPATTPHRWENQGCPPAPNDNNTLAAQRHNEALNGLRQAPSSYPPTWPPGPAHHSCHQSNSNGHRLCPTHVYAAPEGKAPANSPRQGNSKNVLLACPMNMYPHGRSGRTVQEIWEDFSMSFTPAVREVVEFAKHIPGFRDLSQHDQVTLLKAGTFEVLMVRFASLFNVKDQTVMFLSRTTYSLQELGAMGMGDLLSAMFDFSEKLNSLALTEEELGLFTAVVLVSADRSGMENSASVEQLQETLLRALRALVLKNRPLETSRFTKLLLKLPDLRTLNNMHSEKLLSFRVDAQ
row,SMILES,activity
1,Cc1nn(CC#N)c(=O)n1N(C)c1ncc(C(F)(F)F)cc1Cl,7.64%
2,Cc1ccc(-c2noc(CCC(=O)Nc3ccccc3N3CCN(C)CC3)n2)cc1,3.69%
3,COc1ccc(NC(=O)c2sc(=O)n(Cc3ccc(S(=O)(=O)N(C)C)cc3)c2C)cc1,4.54%
4,Cc1cccc([C@@H]2[C@@H]3C(=O)N(C)C(=O)[C@@H]3[C@@H]3C(=O)Nc4ccccc4C(=O)N23)c1,1.77%
5,COc1ccc(CCNC(=O)CSc2nc3c([nH]2)c(=O)n(C)c(=O)n3C)cc1,-0.29%
6,COc1ccc(NC(=O)CSc2ncnc3[nH]ncc23)cc1,-0.29%
7,CCCCCCCCCc1ccc(OCCOCCOCCOCCOCCOCCOCCOCCOCCO)cc1,2.2%
8,COCCCNC(=O)CN1CCN(Cc2ccccc2Cl)C1=O,-7.51%
9,CN1/C(=c2/s/c(=C3/C(=O)N(c4ccccc4)NC3=Nc3ccccc3)n(C)c2=O)C(C)(C)c2ccccc21,42.5% (active)
10,CCOc1ccc(C2NC(=S)NC3=C2CCc2ccccc23)cc1 (stereo not given),7.82%
11,COC(=O)[C@]12CCCCC=C1N(Cc1ccccc1)C(=O)[C@H](CC(=O)NCc1ccc(C)o1)C2,-2.87%
12,COC(=O)c1cccc(Cn2ccc3ccc(-c4ccc5ccn(C(=O)c6ccccc6C)c5c4)cc32)c1,40% (active)
13,CCOc1ccc2c(c1)cc(CN(C(=O)CC)C1CCCCC1)c1nnnn12,-0.47%
14,CCCN(CCC)CCCNC(=O)CNC(=O)c1nn(-c2ccc(OC)cc2)c(=O)c2ccccc12,2.42%
15,FCOC(C(F)(F)F)C(F)(F)F,2.75%
16,O=S1(=O)CC(N2CCN(Cc3ccccc3F)CC2)CN1Cc1cn(Cc2ccccc2)nn1 (stereo not given),-7.27%
17,O=C(c1cccc(C(F)(F)F)c1)N1CC[C@H]2[C@H](CCCN2Cc2cc(F)cc(F)c2)C1,0.92%
18,Cc1nc(SCC(=O)Nc2cc(C)on2)c2c3c(sc2n1)CCCC3,27% (active)
19,Cc1nc(N2CCN(c3ccccn3)CC2)c2c(C)c(C(=O)Nc3ccc(F)c(Cl)c3)sc2n1,32% (active)
20,CCn1c(SCC(=O)Nc2cccc(F)c2)nnc1-c1cc2cc(Br)ccc2o1,56.3% (active)

row,SMILES,activity
1,CCN1/C(=C\c2ccc3ccccc3[n+]2CC)Sc2cc(C)ccc21,73.3% (active)
2,NC(=O)CCCC1=NS(=O)(=O)c2ccccc2N1,-0.09%
3,CCOC(=O)CSc1nc2ccc(C)cc2n2cnnc12,1.03%
4,CC(C)N(C(=O)CSc1nc(COc2ccccc2)nc2ccccc12)C(C)C,4.08%
5,CCCc1nc(SCC(=O)Nc2ccc(S(=O)(=O)N(C)C)cc2)c2ccccc2n1,28% (active)
6,C=CCn1c(=NC(=O)c2cccs2)sc2cc(NC(C)=O)ccc21,31.9% (active)
7,C#CCN(N(C)c1ncc(C(F)(F)F)cc1Cl)S(=O)(=O)c1ccc2ccccc2c1,7.14%
8,COc1ccc(-c2nnc(SCC(=O)c3ccc4c(c3)OCCO4)o2)cc1,39.7% (active)
9,CCNC(=O)C1(C)CCCN(C(=O)c2c(C)noc2C)C1 (stereo not given),-9.88%
10,Cc1ccc(-c2nc(CS(=O)CC(=O)N3CCN(c4ncccn4)CC3)c(C)o2)cc1 (stereo not given),4.76%
11,COC(=O)Nc1nc2ccc(C(=O)C3CC3)cc2[nH]1,-10.6%
12,O=C(CSc1ccccn1)N1CCN(S(=O)(=O)c2ccc(Cl)cc2)CC1,-4.04%
13,Cc1ccccc1NC(=O)C1CCN(c2ncccn2)CC1,4.79%
14,CCOC(=O)c1nnn(-c2nonc2OC)c1-c1ccccc1,-1.38%
15,COc1ccc(Cl)cc1-n1c(C)cc(C(=O)OCC(=O)N2CC(=O)Nc3ccccc32)c1C,-0.59%
16,COc1cccc(N2CCN(CC(=O)N(C)Cc3ccc(F)cc3)CC2)c1,-5.17%
17,COc1cc(NC(=O)c2ccccc2NS(=O)(=O)c2ccc(Cl)s2)cc(OC)c1,0.46%
18,Cc1cc(NC(=O)CSc2nnc(-c3ccc(Cl)s3)o2)no1,6.3%
19,COc1cc(C(=O)OCc2cc(=O)n3ccsc3n2)ccc1OC(C)C,-8.61%
20,CSc1ccc(-c2c(C#N)c(N)nc3c2c(C)nn3-c2ccccc2)cc1,59.1% (active)

row,SMILES,activity
1,NC(=O)C1CCN(Cc2nc3c(Br)cc(Br)cc3c(=O)[nH]2)CC1,-0.27%
2,CC1=C(/C=C/C(C)=C/C=C/C(C)=C/C=C/C=C(C)/C=C/C=C(C)/C=C/C2=C(C)CCCC2(C)C)C(C)(C)CCC1,-1.26%
3,Cc1ccc(NC(=O)CSc2sc3c(O)cc(=O)[nH]c3c2C#N)cc1C,-17.5%
4,CC(C)CCn1c(CN(C)Cc2ccccc2)nc2c1c(=O)n(C)c(=O)n2C,3.74%
5,COCc1cc(C)nc(SCC(=O)Nc2cccc(C)c2)c1C#N,20.6% (active)
6,Nn1c(SCC(=O)Nc2cccc3ccccc23)nnc1-c1cc(-c2ccc(F)cc2)n[nH]1,0.84%
7,Clc1ccc(-n2c(COc3ccccc3)nnc2SCc2nc3ccccc3[nH]2)cc1,-0.37%
8,O=C(Nc1ccc(F)cc1)C1CCCN(S(=O)(=O)c2ccc(-n3cnnn3)cc2)C1 (stereo not given),4.65%
9,CC(=O)NCc1ccc(S(=O)(=O)NC2CCN(Cc3ccccc3)CC2)cc1,-1.17%
10,C[C@@H]1CN([C@@H](C)CO)S(=O)(=O)c2ccc(C#Cc3cccc(F)c3)cc2O[C@H]1CN(C)S(=O)(=O)c1cn(C)cn1,4.67%
11,CCCc1nc2c(C)cc(-c3nc4ccccc4n3C)cc2n1Cc1ccc(-c2ccccc2C(=O)O)cc1,3.42%
12,O=C(COc1ccccc1O)NC1CCCC1,2.25%
13,COc1ccc(CCNc2nc3ccc(C)cc3n3cnnc23)cc1OC,41.9% (active)
14,COc1cccc(CNC(=O)[C@H]2CCCN2C(=O)[C@H]2CCCN2C(=O)C2CCCCC2)c1,4.65%
15,COc1ccc(C(=O)CSc2nccc(=O)[nH]2)cc1,2.06%
16,CCOC(=O)c1ccc(NC(=O)Cn2cnc3cc(C)c(C)cc32)cc1,1.51%
17,CN(C)CCc1c[nH]c2ccc(Cn3cncn3)cc12,-0.58%
18,CCCc1cc(=S)n2c([nH]c3ccccc32)c1C#N,-0.23%
19,O=C(COc1ccc2ccccc2c1)N1CCN(C(=O)c2cccs2)CC1,7.29%
20,NC(=O)CC(NC(=O)Cc1ccc(Br)cc1)c1ccc(NC2CC3CCC2C3)c([N+](=O)[O-])c1 (stereo not given),-0.82%
